Screens from PubChem BioAssay.
The list is not random: actives were taken first. Their share in the collection is about 19%.
DT40 TDP1 CPT: qHTS for Inhibitors of human tyrosyl-DNA phosphodiesterase 1 (TDP1): qHTS in cells in presence of CPT | chicken DT40 Tdp1-/-;hTDP1 cells + 20 nM CPT, ATP luminescence, 48 h | Potency, µM (titrated, usually from 46.2 µM), inactives show at the top dose activity change, negative = growth inhibition, actives largely listed as inhibitors | 420,000 tested, 12% active; also: nearly all actives have a fitted effect of over 55% in size
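Chicken DT40 Tdp1-/- cells stably complemented with human TDP1 were seeded at 400 cells/well in medium containing 20 nM camptothecin, exposed to pin-transferred compounds, and grown at 37 °C for at least 48 hr. Viability was read as ATP luminescence.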
HT1080NT lethal: qHTS for induction of synthetic lethality in tumor cells producing 2HG: qHTS for the HT-1080-NT fibrosarcoma cell line | 360,000 tested, 1.6% active | HT-1080-NT fibrosarcoma viability, CellTiter-Glo ATP luminescence, 48 h | Potency, µM (series often up to 46.1 µM), without a hit: top-dose activity, negative = less viability, actives largely listed as cytotoxic;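 also: NT is the 2HG producing partner of a matched IDH1 knockdown line; 0% = DMSO-treated cells and -100% = media-only wells without cells; nearly all actives have a fitted effect of over 55% in size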
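Toxicity toward the 2HG-producing NT line was scored as %Activity, normalised to DMSO and no-cell wells, from CellTiter-Glo luminescence after 48 hours' treatment.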
HT1080 IDH1KD tx: qHTS for induction of synthetic lethality in tumor cells producing 2HG: qHTS for the HT-1080-IDH1KD cell line; HT-1080 IDH1 knockdown viability, ATP luminescence, 48 h; 360,000 tested, 2% active; Potency, µM (top dose mostly 46.1 µM), without a hit: top-dose activity, negative = toxicity, hits mostly cytotoxic;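 also: 0% = DMSO wells and -100% = cell-free medium wells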
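HT-1080-IDH1KD cells (IDH1 knocked down), 750/well in RPMI with 5% FBS, treated with compound 48 h at 37 degrees C. Viability by CellTiter-Glo luminescence, normalised to DMSO and no-cell wells; concentration-response curves classed.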
KB-V1 cytotox: qHTS assay for MDR1-selective chemotherapeutics: Primary screen using the drug-selected MDR subline cells KB-V1. KB-V1 MDR cells viability, CellTiter-Glo, 72 h. Potency, µM (series often up to 46.1 µM), hits mostly cytotoxic. 400,000 tested, 3.4% active; also: nearly all actives have a fitted effect of over 60% in size
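Readout: CellTiter-Glo luminescence, 10 min after addition. Cells: KB-V1 MDR subline, 72 h at 37 degrees C with compound. Analysis: corrected, normalized data fitted to concentration-effect curves.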
TDP1 cell noCPT: qHTS for Inhibitors of human tyrosyl-DNA phosphodiesterase 1 (TDP1): qHTS in cells in absence of CPT | Potency, µM (series often up to 46.2 µM), without a hit: top-dose activity change, negative = growth inhibition, most hits filed as inhibitors | DT40 Tdp1-/- hTDP1 cells, no CPT, ATP luminescence, 48 h | AID 686978, 2013 | 420,000 tested, 15% active; also: nearly all actives have a fitted effect of over 55% in size
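Camptothecin absent (DMSO only). Human TDP1-complemented DT40 knockout cells, 400 cells/well, 37 °C for minimum 48 hr; ATP measured via CellTiter-Glo, 30 min dark incubation, luminescence.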
KB-3-1 tox: qHTS assay for MDR1-selective chemotherapeutics: Primary screen using the parental adenocarcinoma cell KB-3-1. 400,000 tested, 1.4% active. KB-3-1 viability, CellTiter-Glo ATP luminescence, 72 h. Potency, µM (series often up to 46.1 µM), actives largely listed as cytotoxic; also: nearly all actives have a fitted effect of over 60% in size
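Screening of KB-3-1 cells (DMEM, 10% FBS, phenol-red free) ran from lowest to highest compound concentration; after 72 h at 37 °C viability was read luminescently and curves fitted.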
* = called active by the depositor; i = inactive; ? = inconclusive; nt = not tested or not shown. Calls follow the shape of the dose curve; as a rule, active = well fitted curve in the direction sought with a large enough effect; inconclusive = small, poorly fitted or top-dose-only effect, or another doubt; inactive = no such curve, though single readings can be large; an effect the other way counts as inactive or inconclusive. Unless noted, % is scaled to controls: 0 for no effect and ±100 for the full control effect; potency is read from the fitted curve at half-maximal effect.

SMILES | DT40 TDP1 CPT | HT1080NT lethal | HT1080 IDH1KD tx | KB-V1 cytotox | TDP1 cell noCPT | KB-3-1 tox
Clc1ccc(C2=Nn3c(nnc3-c3n[nH]c4c3CCC4)SC2)cc1 | 4.1µM* | 5.8µM* | 5.8µM* | 3.7µM* | 2.9µM* | 3.7µM*
COc1ccc2c(c1)CCCC(Br)C2=O (configuration not stated) | 5.2µM* | -6% | -23% | ? | 3.3µM* | ?
CNCc1ccccc1Sc1ccc(O)c(O)c1 | 2.6µM* | -11% | ? | 23µM* | 4.1µM* | i
CCCn1c(SCC(=O)NC2CCCCC2)nnc1-c1ccncc1 | 29µM* | -6% | 1% | i | -78% | i
Cc1ccc(C)c(N2CCN(C(c3ccccc3)c3nnc(-c4ccccc4F)o3)CC2)c1 (configuration not stated) | ? | nt | nt | i | 23µM* | i
Cc1ccc(Nc2cc(Cl)nc(N)n2)c([N+](=O)[O-])c1 | -27% | -1% | 0% | i | -16% | i
COc1cccc(C(C)(O)c2nc(-c3cccc(C(C)C)c3)cs2)c1 (configuration not stated) | ? | ? | ? | i | 23µM* | i
CCOc1ccc(NC(=O)c2c(NCc3cc(OC)c(OC)cc3OC)sc3c2CCCC3)cc1 | ? | nt | nt | i | ? | i
CC1=NOC(=O)/C1=C/c1ccc2c(c1)OCO2 | 9.2µM* | 1% | 2% | i | ? | i
COc1cc(/C=C/CNC[C@H]2O[C@@H](n3cnc4c(=O)[nH]c(N)nc43)[C@H](O)[C@@H]2O)ccc1O | -6% | 3% | 15% | i | ? | i
OCCNCC(O)Cn1c2ccccc2c2ccccc21 (configuration not stated) | -13% | -1% | 0% | i | 6% | i
CCC1CN(S(=O)(=O)c2cc(-c3cc(C)no3)ccc2C)c2cc(Cl)ccc2O1 (configuration not stated) | 13µM* | nt | nt | i | 23µM* | i
Nc1ccccc1SCC(=O)Nc1nc(-c2ccccc2)cs1 | 6% | -8% | ? | ? | ? | 4.1µM*
Cc1ccc(O)c(Nc2c3ccccc3nc3ccccc23)c1 | 16µM* | 23µM* | 16µM* | i | ? | i
N#C/C(=C\c1cccc(O)c1)C(=O)N1CCCCC1 | 15% | -1% | -11% | ? | ? | i
Cc1cc(C)cc(-n2ccn(Cc3ccc(F)cc3)c(=O)c2=O)c1 | -20% | nt | nt | nt | -24% | nt
Cc1ccc(CNC(=O)c2cc(-c3ccc(C)c(C)c3)nc3ccccc23)cc1 | ? | nt | nt | i | ? | i
CCCCOc1ccc(/C=N/NC(=S)Nc2cccc(C)c2C)cc1 | ? | -2% | 14% | ? | ? | i
CC(=O)N1CCCC1c1nc2ccccc2n1Cc1ccccc1 (configuration not stated) | 0% | nt | nt | i | -34% | i
COc1cc(OC)c(NC(=O)c2c(C)oc3ncnc(N4CCCCC4)c23)cc1Cl | -30% | nt | nt | i | -20% | i
CCC(=O)N1CCCc2cc(S(=O)(=O)Nc3ccc(C)c(C)c3)ccc21 | 23µM* | nt | nt | ? | 18µM* | i
